The supplement of paper PMC13380429

Assays:
[1] = test system: Vero E6 infected with SARS-CoV-2; experiment: morphology score (similarity to uninfected cells); higher = more like uninfected cells; conditions: 24 h
[2] = test system: Vero E6 infected with SARS-CoV-2; experiment: SARS-CoV-2 infection rate relative to infected DMSO; higher = more infection, active = 60 or less; conditions: 24 h

| Compound | morphology score [1] | SARS-CoV-2 infection rate [2] |
| --- | --- | --- |
| CCCC(=O)OCOC(=O)C1=C(C)NC(C)=C(C(=O)OC)C1c1cccc(Cl)c1Cl (stereo not drawn) [cleviprex] (10 µM) | 0.0656 | 102% (inactive) |
| CCOC(=O)c1ccc(N)cc1 [benzocaine] (10 µM) | -0.0142 | 112% (inactive) |
| O=C(O)[C@@H](S)[C@@H](S)C(=O)O [dimercaptosuccinic-acid] (10 µM) | 0.102 | 100% (inactive) |
| C=CCNC1=C2C[C@@H](C)C[C@H](OC)[C@H](O)[C@@H](C)/C=C(\C)[C@H](OC(N)=O)[C@@H](OC)/C=C\C=C(/C)C(=O)NC(=CC1=O)C2=O [tanespimycin] (10 µM) | -0.0472 | 114% (inactive) |
| CC1=C(/C=C/C(C)=C/C=C/C(C)=C/C=C/C=C(C)/C=C/C=C(C)/C=C/C2=C(C)C(=O)[C@@H](O)CC2(C)C)C(C)(C)C[C@H](O)C1=O [astaxanthin] (10 µM) | 0.0152 | 107% (inactive) |
| CCCC(=O)O[C@]1(C(=O)COC(C)=O)CC[C@H]2[C@@H]3C[C@H](F)C4=CC(=O)C=C[C@]4(C)[C@@]3(F)[C@@H](O)C[C@@]21C [difluprednate] (10 µM) | 0.215 | 100% (inactive) |
| CCCCC[C@H](O)/C=C/[C@H]1[C@H](O)CC(=O)[C@@H]1C/C=C\CCCC(=O)O [dinoprostone] (10 µM) | 0.144 | 95.5% (inactive) |
| CC(=O)c1ccc(NS(C)(=O)=O)c(Oc2ccc(F)cc2F)c1 (10 µM) | 0.115 | 92.5% (inactive) |
| CN[C@@H]1[C@@H](O)[C@@H](O[C@@H]2[C@@H](O)[C@H](O[C@H]3OC(CN)=CC[C@H]3N)[C@@H](N)C[C@H]2N)OC[C@]1(C)O [Sisomicin (sulfate)] (10 µM) | 0.222 | 102% (inactive) |
